Screening results from PubChem.
Compounds with a hit are over-represented: about 1.5% of the library has one in this group of screens.
Mtb MenB inh – inhibitors of Mycobacterium tuberculosis MenB enzyme; MenB enzyme assay, absorbance read-out; inhibition, % (test concentration not listed); 100,000 compounds, 0.43% hits; in the data active means inhibition above about 21%, passing the limit was not always enough
Target sequence (P9WNP5 whole entry, looked up): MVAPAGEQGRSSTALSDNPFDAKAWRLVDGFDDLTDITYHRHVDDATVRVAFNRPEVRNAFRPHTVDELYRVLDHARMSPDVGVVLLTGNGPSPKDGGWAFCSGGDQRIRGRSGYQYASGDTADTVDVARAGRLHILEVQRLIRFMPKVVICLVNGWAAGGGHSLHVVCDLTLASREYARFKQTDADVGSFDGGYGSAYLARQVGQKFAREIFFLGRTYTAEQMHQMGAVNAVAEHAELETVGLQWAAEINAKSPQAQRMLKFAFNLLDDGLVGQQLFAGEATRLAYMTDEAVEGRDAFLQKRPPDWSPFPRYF
AID504770 – E. coli YBA685 growth inhibition, screen for V. cholerae RctB inhibitors; E. coli YBA685 rctB-dependent plasmid, OD600 growth, 3 h; stronger effect = lower value; z-score (concentration not given with the values); 130,000 compounds, 0.27% hits; AID 504770; in the data active means z-score below about -2, passing the limit was not always enough
Polio RdRp inh – poliovirus RNA polymerase inhibition; P03300; poliovirus polymerase elongation, fluorescence polarization; stronger effect = lower value; % elongation, % (compound at 16.7 µg/mL); 150,000 compounds, 0.66% hits; AID 588519; in the data active means % elongation below about 90%
Mtb MbtI inh – inhibitors of Mycobacterium tuberculosis siderophore enzyme MbtI. P9WFX0. purified MbtI enzyme, fluorescence intensity read-out. inhibition, % (test concentration not listed). 100,000 compounds, 0.89% hits. AID 493033; in the data active means inhibition mostly above about 56%, no sharp cut-off; inactive means mostly below about 77%
The depositor's hits bear a star; x = no result given.

SMILES	Mtb MenB inh	AID504770	Polio RdRp inh	Mtb MbtI inh
Cc1ccc(-c2c(CN3CCN(c4cccc(C(F)(F)F)c4)CC3)csc2C)cc1	x	x	89*	x
CSc1[nH]c(=O)[nH]c(=O)c1C#N	-11	0.2	101	0
CC(C)n1c2ccccc2c2n[nH]c(=S)nc21	-3	-0.55	93	40
COCCn1c(=S)[nH]c2sc(C)c(C)c2c1=O	-48	0.15	80*	100*
O=C(CSc1nncc(=O)[nH]1)NCc1ccccc1	1	0.45	99	11
N#CC(C#N)C(CC(=O)c1cccs1)c1ccccc1 (stereo not given)	26	1.1	100	6
Brc1ccc(-c2nnc3sc(CNC4CCCC4)cn23)cc1	x	2.6	x	x
CCc1c(C)sc(NC(=O)c2cc(-c3ccccc3)on2)c1C#N	-11	3.6	83*	x
Oc1c(Cl)cc(Cl)c2cccnc12	-8	-1.2	98	-12
O=C1C=CC(=O)N1c1cc(C(F)(F)F)ccc1Cl	x	1.2	101	98*
Nn1c(Cc2ccccc2)nc2sc3c(c2c1=O)CCCC3	-7	0.5	98	-3
CCNc1ncnc2c1nnn2CC	-47	1.9	99	86*
CC1CCN(S(=O)(=O)c2ccc(S(=O)(=O)N3CCCN(Cc4ccccc4)C3)cc2)CC1	36*	1.4	104	0
Cn1c(CNC(=O)c2ccccc2)n[nH]c1=S	4	-0.5	104	36
COP1(OC)=NP(OC)(OC)=NP(OC)(OC)=NP(OC)(OC)=N1	-30	2.1	103	4
CCS(=O)(=O)c1ccc2oc(Nc3cc(C)cc(C)c3)nc2c1	-13	-0.5	103	14
O=C1CC(c2coc3ccccc3c2=O)Sc2ccccc2N1 (stereo not given)	3	-0.45	106	-10
O=C(O)CNc1ccc(Cl)cc1C(=O)c1ccccc1	x	0.4	x	1
COc1ccc(NC(=O)CC2Sc3ncnn3C2=O)cc1 (stereo not given)	x	-0.3	x	100*
COc1cccc(C=C2C(=O)N(C)C(=S)N(C)C2=O)c1OC	-76	0.75	95	93*
COc1cc(Cl)c(NS(=O)(=O)c2ccc(-c3cnc(C4CC4)o3)cc2)c(OC)c1	x	x	87*	x
NC(=S)NNc1ccc(Cl)c(Cl)c1	-15	-0.85	95	95*
CC(=O)N(c1ccc(Cl)cc1)C1C=CS(=O)(=O)C1 (stereo not given)	x	-2.5*	x	x
CCn1c(=NC(=O)CSCC(=O)Nc2nccs2)sc2ccccc21	x	-0.35	x	x
COCCn1c(C)cc(/C=N/n2c(-c3ccccc3C)n[nH]c2=S)c1C	-37	0.5	82*	96*
SMILES	Mtb MenB inh	AID504770	Polio RdRp inh	Mtb MbtI inh
C=CCN1C(=O)/C(=C\c2ccc(N(CC)CC)cc2)C(=O)NC1=S	-35	0.2	100	79*
N#Cc1c(N)cc(N)[nH]c1=S	-1	-0.8	104	97*
CCn1ncc(Cl)c(Cl)c1=O	-13	-1	77*	x
COC(=O)CC1SC(=O)NC1=S (stereo not given)	-52	-2.7	60	84*
CCOC(=O)c1c(N2C(=O)C=CC2=O)sc(C)c1-c1ccccc1	-14	-0.45	108	77*
Cc1[nH]n(-c2nc3ccccc3[nH]2)c(=O)c1C1OC(=O)c2ccccc21 (stereo not given)	-21	-0.65	62*	100*
CCO/C=C1\C(=O)N(Cc2ccccc2)C(=O)c2ccccc21	x	1.1	62*	-5
CNC(=O)C1CCC(CNS(=O)(=O)c2ccc(C)cc2)CC1 (stereo not given)	-80	-0.4	102	-13
Cc1nn(Cc2c(Cl)cccc2Cl)c(Cl)c1CN1CCN(CC(=O)N2CCCC2)CC1	15	1.7	87*	5
Cc1ccc2nc(-c3ccc(C)s3)c(Nc3ccc4c(c3)OCCO4)n2c1	x	x	84*	x
O=C(Nc1nccs1)C1CCN(S(=O)(=O)c2ccccc2)CC1	-53	-2.3*	105	-7
Cc1ccc(/C(N)=N\O)n1C	52*	1.6	102	x
O=C(CN1C(=O)COc2ccc(S(=O)(=O)N3CCCCCC3)cc21)NCc1ccc(F)cc1	x	x	123	x
Oc1ccc(C(=S)N2CCCCCC2)cc1	-24	0.35	97	84*
O=C1c2ccccc2-c2onc3c(Cl)ccc1c23	-26	1.8	100	1
COc1ccc(C2C3(C#N)C(N)=NC(OC)(OC)C23C#N)cc1 (stereo not given)	-13	-0.75	102	6
O=C1CSC(c2ccc(Cl)cc2)N1O (stereo not given)	14	-1.1	102	-7
COCCNc1nc(SC)nc(-c2ccccc2)c1C#N	-11	-1.5	101	-16
CCOC(=O)c1c(NC(=O)c2cc(CC)on2)sc(C)c1C	x	x	90*	x
CCC(C(=O)NC1CCCC1)N(C(=O)Cn1nnc(-c2ccc(C)cc2)n1)c1ccc2c(c1)OCCO2 (stereo not given)	33*	1.8	101	7
CC1CCCCN1C(=O)CSc1nc(-c2ccccc2)no1 (stereo not given)	x	x	97	x
CCCC(C(=O)NC1CCCC1)N(C(=O)Cn1nnc(-c2ccc(C)o2)n1)c1ccccc1 (stereo not given)	-37	-0.55	105	-26
O=C(NCc1ccccc1)N1CCCCC1	9	0	100	-4
COc1ccc(NC(=O)c2nc(S(C)(=O)=O)ncc2Cl)cc1Cl	-9	-0.85	102	88*
CCOc1ccccc1C(=S)N1CCOCC1	-6	-0.8	100	74*
SMILES	Mtb MenB inh	AID504770	Polio RdRp inh	Mtb MbtI inh
Cc1occc1-c1nnc2sc(-c3cccc(F)c3)nn12	-73	0.15	103	95*
CCOc1ccc(C2=NC(c3ccc(OC)cc3)NC(c3ccccc3O)C2)cc1 (stereo not given)	-6	0.7	101	3
CC(C)CN(CC(C)C)c1nnc(N)s1	x	-0.65	x	-12
CCOC(=O)N1CCN(C(=O)c2ccc3nc(-c4ccccc4)c(-c4ccccc4)nc3c2)CC1	2	-0.45	107	x
CN(CC(=O)Nc1ccc(N2CCOCC2)cc1)Cn1nc(Nc2ccccc2F)sc1=S	-31	0.8	96	99*
O=C1N=c2ccccc2=C1c1sc(=S)[nH]c1O	-51	1	95	84*
Cc1cccc(NC(=O)CN(C2=NC3CS(=O)(=O)CC3S2)c2ccccc2)c1 (stereo not given)	-66	0.7	99	4
Cc1cc(C)c2c(/N=N/N3CCCCCC3)[nH]nc2n1	-21	-4*	101	1
CN(C)c1ccc(C2=CC=CC(=C3C=CC(=[N+](C)C)C=C3)O2)cc1	-53	1	99	84*
CC(Sc1cccc[n+]1[O-])C(=O)NCC1CCCCC1 (stereo not given)	5	1.4	100	81*
Cc1nc2c3cccnc3nn2c(C)c1CCC(=O)NCc1ccccc1	x	x	104	x
CCOc1ccc2c(c1)c(=O)c(S(=O)(=O)c1ccc(C)cc1)cn2CC(=O)Nc1ccc(C)cc1	x	x	107	x
CCc1cccc(NC(=O)c2ccc(CN3C(=O)C(C)=C(c4ccc(OC)cc4)S3(=O)=O)cc2)c1	x	x	8.0*	x
Cn1c(O)c(C=NCCc2c[nH]c3ccccc23)c(=O)[nH]c1=S	-21	-0.15	100	-11
